Structures are written as SMILES.

The test system of the first assay is Vero E6 infected with SARS-CoV-2. The experiment in a line: morphology score (similarity to uninfected cells); higher = more like uninfected cells. Particulars: 24 h.
`O=C(/C=C/c1ccc(O)c(O)c1)O[C@@H]1C[C@](O)(C(=O)O)C[C@@H](O)[C@H]1O` [chlorogenic-acid] (10 µM) yielded a morphology score of 0.0432.

Take `Oc1cc(O)c2cc(O)c(-c3cc(O)c(O)c(O)c3)[o+]c2c1` [delphinidin] (10 µM): the morphology score was found to be 0.115.

In turn, `CC(=O)Nc1cccc(Nc2ncnc(N3CCC(OCc4ccc(OC(F)(F)F)cc4)CC3)n2)c1C` (10 µM) came in with a morphology score of 0.184.

In turn, `COc1ccccc1CN[C@H]1CCCN[C@H]1c1ccccc1` (10 µM) returned a morphology score of 0.24.

For the next assay the test system is unchanged. The experiment in a line: SARS-CoV-2 infection rate relative to infected DMSO; higher = more infection, active = 60 or less. The following applies: 24 h.
For the compound `CCOC(=O)[C@@H](N)Cc1ccc(-c2cc(O[C@H](c3ccc(Cl)cc3-n3ccc(C)n3)C(F)(F)F)nc(N)n2)cc1` [telotristat-ethyl] (10 µM), the SARS-CoV-2 infection rate is 95.5% (inactive).

In the case of `CN(C)C(=O)Oc1ccc[n+](C)c1` [mestinon] (10 µM), the SARS-CoV-2 infection rate was 121% (inactive).

On to `CC(C)(C)NCC(O)COc1cccc2[nH]c(=O)[nH]c12` (centres undefined) (10 µM), for which the SARS-CoV-2 infection rate is 103% (inactive).

On to `NCC(CC(=O)O)c1ccccc1` (centres undefined) [fenigam] (10 µM), for which the SARS-CoV-2 infection rate was 89% (inactive).

Regarding `N#Cc1ccc(COC[C@H]2O[C@@H](n3c(NCc4ccc(Cl)c(Cl)c4)nc4c(N)ncnc43)[C@H](O)[C@@H]2O)cc1` (10 µM), the SARS-CoV-2 infection rate is 106% (inactive).

As to `N=C(N)S/C=C\C(=O)O` (10 µM), the SARS-CoV-2 infection rate is 108% (inactive).

As for `O=C(O)CCCO` (10 µM), the SARS-CoV-2 infection rate was 104% (inactive).

`CCn1c2ccccc2c2cc(CNC)ccc21` (10 µM): the SARS-CoV-2 infection rate is 56% (active).

Regarding `CCOc1cc(C(C)(C)C)ccc1C1=N[C@@](C)(c2ccc(Cl)cc2)[C@@](C)(c2ccc(Cl)cc2)N1C(=O)N1CCN(CCCS(C)(=O)=O)CC1` (10 µM), the SARS-CoV-2 infection rate was 104% (inactive).

As for `CCn1c(-c2nonc2N)nc2cnc(Oc3cccc(NC(=O)c4ccc(OCCN5CCOCC5)cc4)c3)cc21` (10 µM), the SARS-CoV-2 infection rate was 97% (inactive).

Regarding `CC(C)NNC(=O)c1ccncc1` [iproniazid] (10 µM), the SARS-CoV-2 infection rate is 108% (inactive).

Consider `CCCCCCCCCCCCCCCCCCCCCCO` [docosanol] (10 µM), for which the SARS-CoV-2 infection rate is 102% (inactive).

Take `Cc1cccc(C(=O)NCN2CCN(c3ccccc3C#N)CC2)c1` (10 µM): the SARS-CoV-2 infection rate is 102% (inactive).

Consider `Nc1ccc(C(=O)O)c(O)c1` [aminosalicylate] (10 µM), for which the SARS-CoV-2 infection rate was 106% (inactive).

On to `CCCN1CCC[C@@H]2Cc3n[nH]cc3C[C@H]21` [quinpirol-(-)] (10 µM), for which the SARS-CoV-2 infection rate is 92.5% (inactive).

`CCS(=O)(=O)c1ccc2oc(-c3ccc4ccccc4c3)nc2c1` [ezutromid] (10 µM): the SARS-CoV-2 infection rate was 98.5% (inactive).

Turning to `COc1cc(NS(C)(=O)=O)ccc1Nc1c2ccccc2nc2ccccc12` [amsacrine] (10 µM), the SARS-CoV-2 infection rate is 108% (inactive).

Take `CC[C@H](CO)Nc1nc(Nc2cccc(-c3ccccn3)c2)c2ncn(C(C)C)c2n1` (10 µM): the SARS-CoV-2 infection rate is 116% (inactive).

On to `CCc1ccc(/C=C2/SC(=S)NC2=O)cc1` (10 µM), for which the SARS-CoV-2 infection rate was 92.5% (inactive).

Consider `Cc1cccc(C)c1NC1=NCCCS1` [xylazine] (10 µM), for which the SARS-CoV-2 infection rate is 108% (inactive).

Consider `CC1(COc2ccc(CC3SC(=O)NC3=O)cc2)CCCCC1` (centres undefined) [ciglitazone] (10 µM), for which the SARS-CoV-2 infection rate was 110% (inactive).

`CC(C)n1nc(-c2ccc3oc(N)nc3c2)c2c(N)ncnc21` (0.833333 µM): the SARS-CoV-2 infection rate is 102% (inactive).

In the case of `COc1cc(C(=O)N2CCOCC2)cc(OC)c1OC` [trimetozine] (10 µM), the SARS-CoV-2 infection rate was 113% (inactive).

Consider `CC1C(=O)OC2C(O)C34C5CC(C(C)(C)C)C36C(OC(=O)C6O)OC4(C(=O)O5)C12O` (centres undefined) [ginkgolide-B] (10 µM), for which the SARS-CoV-2 infection rate is 93% (inactive).

For `COc1ccc(C(=O)NCc2cccnc2)cc1C(=O)NCc1cccnc1` [picotamide] (10 µM), the SARS-CoV-2 infection rate was 115% (inactive).

For `O=C(Nc1ccncc1)C(=O)c1cn(Cc2ccc(Cl)cc2)c2ccccc12` [indibulin] (0.833333 µM), the SARS-CoV-2 infection rate is 124% (inactive).

Regarding `[O-][n+]1ccccc1[S-].[O-][n+]1ccccc1[S-].[Zn+2]` [pyrithione-zinc] (10 µM), the SARS-CoV-2 infection rate was 91.5% (inactive).

With `COc1cccc(-c2cc(=O)c3ccccc3o2)c1N` (10 µM), the SARS-CoV-2 infection rate is 118% (inactive).

Consider `O=C(O[C@H]1[C@H](OC(=O)c2cccnc2)[C@@H](OC(=O)c2cccnc2)[C@H](OC(=O)c2cccnc2)[C@@H](OC(=O)c2cccnc2)[C@H]1OC(=O)c1cccnc1)c1cccnc1` [inositol-hexanicotinate] (10 µM), for which the SARS-CoV-2 infection rate was 109% (inactive).

Take `Cc1oc2nc3c(c(NC(=O)CN4CCCC4=O)c2c1C)CCCC3` (10 µM): the SARS-CoV-2 infection rate is 103% (inactive).

On to `C#C[C@]1(O)C=C[C@H]2[C@@H]3CCC4=CC(=O)CC[C@@H]4[C@H]3CC[C@@]21CC` [gestodene] (10 µM), for which the SARS-CoV-2 infection rate was 107% (inactive).

On to `COc1ccccc1OC(=O)c1ccccc1OC(C)=O` [guacetisal] (10 µM), for which the SARS-CoV-2 infection rate is 101% (inactive).

Consider `CCCCCS(=O)(=O)CCCCCCCCCCn1c(-c2ccc(O)cc2)c(C)c2cc(O)ccc21` (0.833333 µM), for which the SARS-CoV-2 infection rate was 102% (inactive).

On to `C[C@@H]1CN(CCCn2c3ccccc3c3ccccc32)C[C@H](C)N1` [rimcazole] (10 µM), for which the SARS-CoV-2 infection rate is 19.5% (active).

Take `CCCCCCCCCCCCCCCC[N+](C)(C)Cc1ccccc1` [benzyldimethylhexadecylammonium] (10 µM): the SARS-CoV-2 infection rate was 80% (inactive).

Turning to `O=C([O-])CN1CCN(CC(=O)[O-])CCN([C@H](CO)[C@H](O)CO)CCN(CC(=O)[O-])CC1.[Gd+3]` (racemic) [gadobutrol] (10 µM), the SARS-CoV-2 infection rate is 109% (inactive).

Turning to `O=C(/C=C/c1ccc(O)c(O)c1)O[C@@H]1C[C@](O)(C(=O)O)C[C@@H](O)[C@H]1O` [chlorogenic-acid] (10 µM), the SARS-CoV-2 infection rate is 112% (inactive).

Regarding `Oc1cc(O)c2cc(O)c(-c3cc(O)c(O)c(O)c3)[o+]c2c1` [delphinidin] (10 µM), the SARS-CoV-2 infection rate is 98.5% (inactive).

For the compound `CC(=O)Nc1cccc(Nc2ncnc(N3CCC(OCc4ccc(OC(F)(F)F)cc4)CC3)n2)c1C` (10 µM), the SARS-CoV-2 infection rate was 110% (inactive).

Take `COc1ccccc1CN[C@H]1CCCN[C@H]1c1ccccc1` (10 µM): the SARS-CoV-2 infection rate was 86% (inactive).

Values taken from the supplement of paper PMC13380429.
